# Measurements reported in PubChem BioAssay AID2314 (National Center for Advancing Translational Sciences (NCATS), 2010).
# Out of some 300,000 compounds screened, about 37,000 (12%) were called active. The full list was thinned out, with actives kept by preference. A number with no mark means an inactive call. Cut-off read from the data, not from the text of the source: active = max response mostly above about 13% (no sharp cut-off); inactive = mostly below about 14%.
# Assay: Cycloheximide Counterscreen for Small Molecule Inhibitors of Shiga Toxin; note: read at 38.3 µM for the half of the compounds with a filed dose; 0% is about no effect
# Conditions: cell reporter, cycloheximide protein synthesis inhibition counterscreen; stronger effect = higher value
row,SMILES,max response
1,O=C(Nn1cnc2ccccc2c1=O)c1ccc([N+](=O)[O-])cc1Cl,3.29%
2,COc1ccc(S(=O)(=O)N2CCCC(C(=O)NCCCn3ccnc3)C2)cc1OC (stereo not given),-5.51%
3,CC1CN(CC(=O)NC(C)c2ccccc2)CC(C)O1 (stereo not given),-1.49%
4,COc1ccc(CNS(=O)(=O)c2cc(-c3cc(C)no3)ccc2C(C)C)cc1,-0.908%
5,O=[N+]([O-])c1ccc(N/N=C/c2ccccc2)cc1,34.7% (active)
6,Nc1c(-c2cccc(Cl)c2)cnn1-c1cccc([N+](=O)[O-])c1,17.2% (active)
7,CCOCCCNCc1cc(Br)ccc1OCC,1.32%
8,COC(=O)c1c(C)oc(C)c1S(=O)(=O)NCc1ccc(Cl)cc1,-1.57%
9,NC(=O)NC(=O)CSc1nc2cc([N+](=O)[O-])ccc2n1-c1cccc(C(F)(F)F)c1,-1.36%
10,COc1cnc(-c2ccccn2)nc1Oc1ccc(C(C)(C)C)cc1,4.47%
11,Cc1ccc(-n2nc3cc(Cl)c(NC(=O)c4ccco4)cc3n2)cc1,45% (active)
12,CC(=O)Nc1ccc(/C=N/Nc2ccc(C(=O)c3c(C)cc4ccccn34)cc2[N+](=O)[O-])cc1,3.53%
13,COc1ccccc1-n1c(SCC(=O)Nc2cccc(C(=O)O)c2)nnc1-c1ccccc1O,0.473%
14,COc1ccc(N2CCN(C(=O)CSc3nnc4ncccn34)CC2)cc1,-1.32%
15,Cn1c(CSCC(=O)Nc2ccccc2)nnc1SCc1ccccc1,1.76%
16,CCOc1ccc(C2/C(=C(/O)c3ccc4c(c3)CC(C)O4)C(=O)C(=O)N2CCCn2ccnc2)cc1 (stereo not given),0.806%
17,O=C(NCc1nnc(SCC(=O)N2CCCCCC2)o1)c1ccc(F)cc1,-0.334%
18,O=C(O)CSc1nccc2ccccc12,2.48%
19,CC(=O)c1ccc(NC(=O)Cn2c(=O)oc3ccccc32)cc1,0.709%
20,C=CCn1c(-c2ccccc2OCC)n[nH]c1=S,5.03%
21,Cc1ccc(/C=N/NC(=O)c2sccc2OCc2ccc(F)cc2)cc1,16.2% (active)
22,N#Cc1ccc(OCc2nnc(-c3ccc([N+](=O)[O-])cc3)o2)cc1,-2.49%
23,O=C(c1ccc2ccccc2n1)N1CCN(c2ccccc2Cl)CC1,25.6% (active)
24,COc1ccc(OCc2cc(C(=O)N3CCCC3)no2)c2ccccc12,65.1% (active)

row,SMILES,max response
1,CCOC(=O)c1nc(Nc2ccc(C(=O)OC)cc2)c2ccccc2n1,9.36%
2,O=C(N/N=C/c1sc(N2CCCCC2)nc1-c1cccs1)c1cccnc1,20.6% (active)
3,O=C(COc1ccc(Cl)cc1)Nc1ccc2oc(=O)ccc2c1,-3.63%
4,CN(C)CCCNC(=O)c1cc(C(=O)Cc2ccc(Cl)cc2)c[nH]1,0.733%
5,CC(OC(=O)c1ccc2ccccc2n1)C(=O)c1ccccc1 (stereo not given),25.1% (active)
6,O=C(c1ccccc1)N1N=C(c2ccccc2O)CC1c1ccc(Br)cc1 (stereo not given),3.47%
7,COc1cc([C@H](Cc2ccccc2)NC(C)=O)oc(=O)c1,-1.33%
8,CSc1nc2sc3c(c2c(=O)[nH]1)CCc1ccccc1-3,-2.09%
9,CC(=O)Nc1ccccc1NC(=O)c1cc(C)cc(C)c1,-1.4%
10,O=S1(=O)CCO[C@H]2Cc3ccccc3[C@H]2N1Cc1ccccc1,-1.34%
11,COc1cccc(OC)c1C(=O)NC(=S)NCc1ccco1,5.2%
12,CC(C)Oc1ccc(CN2CCC(n3nccc3NC(=O)c3cccnc3)CC2)cc1,2.69%
13,CN(C)/N=C/c1cc(Cl)cc([N+](=O)[O-])c1O,-1.13%
14,CCC(C)NCCOCCOc1ccc(Br)cc1C (stereo not given),-2.66%
15,CCC(NC(=O)C1CCCC1)c1ccc(C)cc1 (stereo not given),-1.61%
16,COc1cccc(C(=O)NNC(=O)c2cccc(F)c2)c1,26.6% (active)
17,CCOc1ccc(C(C)=O)cc1COC(=O)c1cnc(Cl)c(Cl)c1,-0.208%
18,COc1ccc(N2C(=O)c3ccccc3NC2c2ccc(OC)c(CN3CCOCC3)c2)cc1 (stereo not given),28.2% (active)
19,c1ccc(CSc2nnc(-c3ccco3)c(-c3ccco3)n2)cc1,5.66%
20,COC(=O)Cn1cnc2scc(-c3ccc(C)c(C)c3)c2c1=O,-2.51%
21,CCCOc1ccc(/C=N/NC(=O)C2CC2)c(OCCC)c1,1.32%
22,CCCCNC(=O)c1cn(CC)c2cc(N3CCN(C(=O)c4ccco4)CC3)c(F)cc2c1=O,-2.67%
23,COc1ccc(/C=C2/C(=O)OCc3cc(OC)c(OC)cc32)c(OC)c1,-1.45%
24,COc1ccc(-c2cn(-c3ccc(OC)cc3)c(=S)[nH]2)cc1,37.9% (active)

row,SMILES,max response
1,CC1C(=O)Nc2ccc(S(=O)(=O)N3CCN(c4ccccc4F)CC3)cc2NC1=O (stereo not given),-4.25%
2,O=C(NCCc1ccccc1)Oc1ccc(Cl)cc1,48.1% (active)
3,COc1ccc(Cc2nc3ccc(C(=O)N4CCC(N(C)C)C4)cc3o2)cc1 (stereo not given),7.38%
4,COc1ccc(NS(=O)(=O)c2ccc(NC(=O)c3ccc(N(C)S(C)(=O)=O)cc3)cc2)cc1,-6.86%
5,O=C(O)CC/C(=C\c1cc2c(cc1Br)OCO2)c1nc2ccccc2s1,0.661%
6,O=C(Nc1ccc([N+](=O)[O-])cc1)C1CC12CCC2 (stereo not given),21.8% (active)
7,CCS(=O)(=O)N1Cc2ccccc2CC1C(=O)Nc1ccc(OC)cc1OC (stereo not given),3.12%
8,O=S(=O)(c1ccccc1)N(Cc1cccc(F)c1)c1ccccc1,-0.496%
9,CCOC(=O)c1c(C)[nH]c2c1-c1ccccc1C(=O)C2=O,12.4%
10,CC(C)(C)c1ccc(Cn2nnc3c(=O)[nH]c(C4CCCN(C(=O)c5ccco5)C4)nc32)cc1 (stereo not given),4.58%
11,CN1CCN(c2nc(Nc3ccc(O)cc3)nc3ccccc23)CC1,-3.27%
12,Cc1[nH]c2ccccc2c1C(=O)CN1CCCC(C)C1 (stereo not given),4.44%
13,COc1ccc(OC)c(CNC(=O)Cn2nc(C)c3c(C)n(-c4ccc(C)cc4)nc3c2=O)c1,2.16%
14,COc1nc(-c2ccc(Cl)cc2)ccc1-c1noc(-c2cccs2)n1,-1.17%
15,Cc1ccc(N(C(=O)c2ccc(S(=O)(=O)N(C)C)cc2)C2C=CS(=O)(=O)C2)cc1 (stereo not given),-2.02%
16,CC(C)(C)OC(=O)NCCCCCC(=O)N/N=C/c1coc2ccccc2c1=O,37.7% (active)
17,Cc1ccc(NS(=O)(=O)c2cc3c(cc2C)NC(=O)CO3)cc1,-3.17%
18,COc1ccc(Br)cc1/C=N/Nc1ccc(Cl)c(C(=O)O)c1,7.13%
19,Nc1ccccc1C(=O)NC1CCCCNC1=O (stereo not given),-3.17%
20,CCOC(=O)N1CCN(C(=O)C2CCN(S(=O)(=O)c3cc(Cl)ccc3OCC)CC2)CC1,11.3%
21,Cc1ccc(C(=O)NCCNS(=O)(=O)c2ccccc2)cc1,-4.96%
22,O=[N+]([O-])c1cccc(/C=N/Nc2ncc(Br)cn2)c1,29.2% (active)
23,CCn1c(SCCC(C)C)nnc1-c1c[nH]c2ccccc12,-5.75%
24,CCOc1ccc(NC(=O)c2cccc3c2C(=O)N(CC2CCCO2)C3)cc1 (stereo not given),8.04%

row,SMILES,max response
1,CCOc1ccc(N(CC(=O)Nc2ccccc2F)S(=O)(=O)c2c(C)[nH]c(=O)[nH]c2=O)cc1,9.46%
2,CCn1cc(CN2CCN(CC(C)(C)C)C(CCO)C2)c2ccccc21 (stereo not given),-2.82%
3,O=C1CCN(C(=S)NCCc2ccccc2)CC1,16%
4,COc1ccc2c(c1OC)C(=O)N(c1ccc(O)cc1)C2,18.3% (active)
5,COc1ccc(N/C=C(\C2OC(=O)c3ccccc32)[N+](=O)[O-])cc1 (stereo not given),7.23%
6,O=C(COC(=O)c1cccc(Br)c1)Nc1cccc2c1C(=O)c1ccccc1C2=O,25.2% (active)
7,CCOc1ccccc1NC(=O)Cc1cccs1,-3.39%
8,COC(=O)c1sc(NC(=S)NC(=O)c2ccc(C)cc2)nc1C,9.32%
9,C=CCn1c2ccccc2c2nnc(SCc3[nH]c(=O)[nH]c3C(=O)CCCCC(=O)OCC)nc21,2.1%
10,CCCNC(=O)c1ccc(Cl)c(Cl)c1,-2.92%
11,Cc1ccc(NS(=O)(=O)c2ccc(-c3coc(C)n3)cc2)c(C)c1,4.71%
12,O=C(OCc1ccccc1F)c1ccc2c(c1)OCCO2,33% (active)
13,COc1cc(-c2nnn(CC(=O)NCc3ccccc3)n2)cc(OC)c1OC,-0.552%
14,CCN1CCC2(CCN(Cc3cn[nH]c3-c3ccc(OC)c(F)c3)C2)C1 (stereo not given),-2.52%
15,COc1cc(SC)ccc1C(=O)N(Cc1ccccc1)c1ccccc1,-0.326%
16,CC1CCN(c2ccc(C(=O)NCc3ccc4c(c3)OCO4)cc2[N+](=O)[O-])CC1,-5.58%
17,O=[N+]([O-])c1cccc(C2=NCCS2)c1,7.65%
18,COc1ccc(CN2CCC(c3nc4ccc(Cl)cc4[nH]3)CC2)cc1,-5.26%
19,O=C1C2C3C=CC(C4CC34)C2C(=O)N1/N=C/c1ccc(-c2ccccc2[N+](=O)[O-])o1 (stereo not given),13.3% (active)
20,Cc1cccc(-c2noc(-c3ccc(F)cc3)n2)c1,70.7% (active)
21,Cc1nc(-c2ccc([N+](=O)[O-])cc2)c(-c2ccccc2)o1,-2.35%
22,O=c1[nH]cnc(O)c1C(c1ccc(F)cc1)c1c(O)nc[nH]c1=O,-2.78%
23,O=C(NC1CCCC1)C(c1ccc(Cl)cc1)N(C(=O)c1csnn1)C1CC1 (stereo not given),-3.62%
